# Assay results published in publication PMC4336329 (PLoS ONE, 2015).
# In all, about 310,000 compounds went through this assay and about 14,000 (4.5%) showed an effect of 50% or more. The effect is printed as a negative number. Only a selection was taken, and strong results are over-represented in it overall.
# Target: human ether-à-go-go-related gene (hERG) potassium channel (human, UniProt Q12809)
# Assay: primary screen, population patch clamp on CHO cells stably expressing hERG; higher = less effect of the substance
# 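Note: peak tail current of the secondary pulse compared with the same well before compound.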
# human ether-à-go-go-related gene (hERG) potassium channel, sequence (Q12809 whole entry, looked up): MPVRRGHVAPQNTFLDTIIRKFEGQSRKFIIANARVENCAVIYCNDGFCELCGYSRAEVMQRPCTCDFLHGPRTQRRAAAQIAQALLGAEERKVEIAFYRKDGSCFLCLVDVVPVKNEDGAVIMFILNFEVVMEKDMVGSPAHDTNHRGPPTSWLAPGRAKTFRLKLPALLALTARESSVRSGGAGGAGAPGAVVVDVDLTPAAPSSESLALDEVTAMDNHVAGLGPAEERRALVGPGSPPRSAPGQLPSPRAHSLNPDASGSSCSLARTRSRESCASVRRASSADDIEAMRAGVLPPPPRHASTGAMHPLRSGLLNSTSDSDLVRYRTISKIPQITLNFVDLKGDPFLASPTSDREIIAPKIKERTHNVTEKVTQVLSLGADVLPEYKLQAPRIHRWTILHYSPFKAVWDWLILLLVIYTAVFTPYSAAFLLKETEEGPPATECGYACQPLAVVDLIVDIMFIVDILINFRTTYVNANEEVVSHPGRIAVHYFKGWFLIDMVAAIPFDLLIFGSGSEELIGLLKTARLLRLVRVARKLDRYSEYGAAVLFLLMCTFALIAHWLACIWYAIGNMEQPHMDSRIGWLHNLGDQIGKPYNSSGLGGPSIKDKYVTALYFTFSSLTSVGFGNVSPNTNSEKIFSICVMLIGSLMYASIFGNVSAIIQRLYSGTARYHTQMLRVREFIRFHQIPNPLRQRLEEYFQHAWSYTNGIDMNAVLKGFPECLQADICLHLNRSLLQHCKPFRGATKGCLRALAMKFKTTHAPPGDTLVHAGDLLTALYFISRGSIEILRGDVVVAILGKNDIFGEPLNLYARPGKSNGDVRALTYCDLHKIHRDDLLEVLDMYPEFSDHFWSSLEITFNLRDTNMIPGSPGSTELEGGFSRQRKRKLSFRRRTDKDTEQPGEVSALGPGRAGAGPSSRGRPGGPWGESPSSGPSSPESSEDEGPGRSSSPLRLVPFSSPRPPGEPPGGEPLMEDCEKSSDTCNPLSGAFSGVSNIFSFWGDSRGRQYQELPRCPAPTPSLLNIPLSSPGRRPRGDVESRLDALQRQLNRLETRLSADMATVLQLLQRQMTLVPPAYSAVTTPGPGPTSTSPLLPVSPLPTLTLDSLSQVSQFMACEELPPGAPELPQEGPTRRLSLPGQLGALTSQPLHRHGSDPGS
row,SMILES,"hERG current change (%, negative = inhibition) at 10uM"
1,C=CCN(CC=C)C(=O)C[n+]1ccc(C(N)=O)cc1.[Cl-],-0.0573%
2,O=C(NCc1ccc(F)cc1)c1cccc2c1C(=O)N(Cc1cccnc1)C2,-61.8%
3,COc1ccc2nc(NC(C)=O)sc2c1,-4.83%
4,COc1cccc(CN2CCN(Cc3cccc(F)c3)CC2)c1.O=C(O)C(=O)O,-6.47%
5,Cc1ccc(CN(C(=O)c2cccs2)C2CCS(=O)(=O)C2)cc1 (centres unmarked),-46.5%
6,Cc1ccn2cc(C(=O)N3CCN(c4cnn(-c5ccccc5)c(=O)c4Cl)CC3)nc2c1,-46.7%
7,CC1=C(c2ccccc2)[N+](=O)C2(CCCC2)N1[O-],10.3%
8,O=C1NC(=O)N(c2ccccc2)C(=O)/C1=C\c1ccc2c3c(cccc13)CC2,-20.4%
9,O=C(CCCNC(=O)/C(=C\c1ccc(F)cc1)NC(=O)c1ccccc1)OCc1ccccc1,-77.1%
10,NC(=O)c1ccc(NC(=O)COc2ccc(-n3cnnn3)cc2)cc1,-4.26%
11,CC(=O)Nc1ccccc1-c1nc2cc(C#N)c(C#N)cc2[nH]c1=O,-4.17%
12,COc1ccc(CN2CCC(CO)(CCOc3ccccc3)CC2)c(OC)c1C,-83.5%
13,CN(C(=O)N1CCN(c2ccccn2)CC1)c1ccccc1,7.47%
14,CC(=O)Nc1cccc(C(=O)Nc2ccccc2C(=O)O)c1,7.39%
15,Cc1nn(-c2nc3ccccc3s2)c(N)c1Sc1ccc(F)cc1,7.4%
16,Cn1c(=O)n(CCOc2ccc(Cl)cc2Cl)c2ccccc21,-2.26%
17,Br.O=C(CN1C2=NCCCN2c2ccccc21)c1ccc([N+](=O)[O-])cc1,-75.1%
18,Cc1cc(Nc2ccccc2C(=O)O)n(-c2ccc([N+](=O)[O-])cc2)n1,4.19%
19,O=C(NCC(O)c1ccccc1)c1ccc(Cl)c(S(=O)(=O)N2CCCC2)c1 (centres unmarked),-0.367%
20,O=C1C=C(NCc2ccco2)CCC1,16.7%
21,COc1ccc(C(=O)NCC(=O)OCc2ccc(F)cc2Cl)cc1OC,-1.96%
22,CCc1ccccc1NC(=O)c1ccc(-c2csc(C)n2)cc1,-12.4%
23,CCOC(=O)c1c(N)sc(C(O)(C(F)(F)F)C(F)(F)F)c1-c1ccc(Cl)cc1,-4.79%
24,O=C(C1CCC(C(=O)N2CCCCC2)CC1)N1CCCCC1 (centres unmarked),6.09%
25,Cc1c(NC(=O)CN2CCN(c3ccc([N+](=O)[O-])cc3)CC2)c(=O)n(-c2ccccc2)n1C,-50.1%
26,CCOc1ccc(CC(=O)Nc2ccc(-c3ccc4nnc(C)n4n3)cc2)cc1,-40.4%
27,Cc1ccc(-n2nc(C)c(Sc3ccccc3[N+](=O)[O-])c2N)cc1,-17.2%
28,Cc1ccc(C)c(N2CCN(C(=O)c3ccc(CS(=O)Cc4ccc(Cl)cc4)o3)CC2)c1 (centres unmarked),-26.9%
29,Cc1ccc(N(Cc2ccccc2)C(=O)c2cc(S(=O)(=O)N3CCOCC3)ccc2C)cc1,-27.4%
